Assay results from the supplement of paper PMC8975748.
Where a name gives a salt, the structure may show the parent alone.

Tested on: Saccharomyces cerevisiae BY4741 SeMeCo community
Assay: z-score of subpopulation abundance vs DMSO median, subpopulation auxotrophic for UM; higher = larger share of this subpopulation than in DMSO controls
Conditions: 10 µM; 24 h; SM minimal medium; subpopulation (auxotrophy): UM
Protocol: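 Fluorescent four-plasmid SeMeCo (self-establishing metabolically cooperating S. cerevisiae BY4741 community; plasmids pH-mRuby2, pL-mWasabi, pU-eCFP, pM-TagRFP657) was grown 24 h in minimal SM medium with each Selleck FDA-approved drug at 10 µM in 384-well plates. Cells were fixed and imaged by high-content confocal microscopy. For each auxotrophic subpopulation (and the prototroph), a z-score gives the deviation from the DMSO vehicle-control population median.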

Going from Clc1ccc(COC(Cn2ccnc2)c2ccc(Cl)cc2Cl)cc1 (stereo not given) [Econazole] to CC(=O)N1CCN(c2ccc(OCC3COC(Cn4ccnc4)(c4ccc(Cl)cc4Cl)O3)cc2)CC1 (stereo not given) [Ketoconazole], the “z-score of subpopulation abundance” value falls from 9.39 to -0.23.

First: CN1CCN(C2=Nc3ccccc3Oc3ccc(Cl)cc32)CC1 [Loxapine Succinate]
Second: O=C(O)c1cn(-c2ccc(F)cc2)c2cc(N3CCNCC3)c(F)cc2c1=O [Sarafloxacin HCl]
The “z-score of subpopulation abundance” value of the first is higher: 0.97 for the first, 0.84 for the second.

First: CCOC(=O)OC(C)OC1=C(C(=O)Nc2ccccn2)N(C)S(=O)(=O)c2ccccc21 (stereo not given) [Ampiroxicam]
Second: COC(=O)C1=C(C)NC(C)=C(C(=O)OC2CCCN(Cc3ccccc3)C2)C1c1cccc([N+](=O)[O-])c1 (stereo not given) [Benidipine HCl]
The “z-score of subpopulation abundance” value of the first is higher: 0.08 for the first, -0.42 for the second.

Going from Cc1nnc(SCC2=C(C(=O)O)N3C(=O)[C@@H](NC(=O)Cn4cnnn4)[C@H]3SC2)s1 [Cefazolin Sodium] to Cc1nnc(SCC2=C(C(=O)O)N3C(=O)[C@@H](NC(=O)Cn4cc(Cl)c(=O)c(Cl)c4)[C@H]3SC2)s1 [Cefazedone], the “z-score of subpopulation abundance” value falls from 0.25 to -0.27.

Going from C#CCC(Cc1cnc2nc(N)nc(N)c2n1)c1ccc(C(=O)N[C@@H](CCC(=O)O)C(=O)O)cc1 (stereo not given in full) [Pralatrexate] to O=C(O)c1cc(/N=N/c2ccc(O)c(C(=O)O)c2)ccc1O [Olsalazine Sodium], the “z-score of subpopulation abundance” value rises from -5.43 to -1.01.

First: COc1cc2c(cc1OC)C(=O)C(CC1CCN(Cc3ccccc3)CC1)C2 (stereo not given) [Donepezil HCl]
Second: OC(CCN1CCCCC1)(c1ccccc1)C1CCCCC1 (stereo not given) [Trihexyphenidyl hydrochloride]
The “z-score of subpopulation abundance” value of the first is lower: -0.48 for the first, 0.41 for the second.

Going from CNCC[C@H](Oc1cccc2ccccc12)c1cccs1 [Duloxetine HCl] to Nc1ccc(S(=O)(=O)Nc2ccnn2-c2ccccc2)cc1 [Sulfaphenazole], the “z-score of subpopulation abundance” value falls from 0.1 to 0.

Going from c1ccc2[nH]c(-c3cscn3)nc2c1 [Thiabendazole] to O=C1Nc2ccccc2C1=O [Isatin], the “z-score of subpopulation abundance” value rises from -0.41 to 0.51.

Compared with COC(=O)C1=C(C)NC(C)=C(C(=O)OC(C)C)C1c1cccc2nonc12 (stereo not given) [Isradipine], CO/N=C(\C(=O)N[C@@H]1C(=O)N2C(C(=O)O)=C(Cn3ccc(=N)n3CCO)CS[C@H]12)c1csc(N)n1 [Cefoselis Sulfate] is lower in “z-score of subpopulation abundance” value: 1.06 for the first, 0.03 for the second.

Compared with CN[C@H](CC(C)C)C(=O)N[C@H]1C(=O)N[C@@H](CC(N)=O)C(=O)N[C@H]2C(=O)N[C@H]3C(=O)N[C@H](C(=O)N[C@H](C(=O)O)c4cc(O)cc(O)c4-c4cc3ccc4O)[C@H](O)c3ccc(c(Cl)c3)Oc3cc2cc(c3O[C@@H]2O[C@H](CO)[C@@H](O)[C@H](O)[C@H]2O[C@H]2C[C@](C)(N)[C@H](O)[C@H](C)O2)Oc2ccc(cc2Cl)[C@H]1O [Vancomycin], CCCCCCCCCC(=O)NC1C(Oc2c3cc4cc2Oc2ccc(cc2Cl)C(OC2OC(CO)C(O)C(O)C2NC(C)=O)C2NC(=O)C(NC(=O)C4NC(=O)C4NC(=O)C(Cc5ccc(c(Cl)c5)O3)NC(=O)C(N)c3ccc(O)c(c3)Oc3cc(O)cc4c3)c3ccc(O)c(c3)-c3c(OC4OC(CO)C(O)C(O)C4O)cc(O)cc3C(C(=O)O)NC2=O)OC(CO)C(O)C1O (stereo not given) [Teicoplanin] is higher in “z-score of subpopulation abundance” value: -0.16 for the first, 0.78 for the second.

First: NC[C@H]1O[C@H](O[C@H]2[C@H](O[C@@H]3O[C@H](CO)[C@@H](O)[C@H]3O)[C@@H](O)[C@H](N)C[C@@H]2N)[C@H](N)[C@@H](O)[C@@H]1O [Ribostamycin Sulfate]
Second: CO[C@H]1C[C@@H]2CC[C@@H](C)[C@@](O)(O2)C(=O)C(=O)N2CCCC[C@H]2C(=O)O[C@H]([C@H](C)C[C@@H]2CC[C@@H](O)[C@H](OC)C2)CC(=O)[C@H](C)/C=C(\C)[C@@H](O)[C@@H](OC)C(=O)[C@H](C)C[C@H](C)/C=C/C=C/C=C/1C [Rapamycin (Sirolimus)]
The “z-score of subpopulation abundance” value of the first is lower: 0.36 for the first, 13.7 for the second.

Compared with Clc1ccccc1C(c1ccccc1)(c1ccccc1)n1ccnc1 [Clotrimazole], CSc1nc2cc(Cl)c(Oc3cccc(Cl)c3Cl)cc2[nH]1 [Triclabendazole] is lower in “z-score of subpopulation abundance” value: 18.8 for the first, -5.17 for the second.

First: CCCOc1ccc(C(=O)OCCN(CC)CC)cc1N [Proparacaine HCl]
Second: CCN(CC)CCOC(=O)c1ccc(N)cc1 [Procaine HCl]
The “z-score of subpopulation abundance” value of the first is higher: -0.06 for the first, -0.8 for the second.

Compared with O=C1CN(/N=C/c2ccc(-c3ccc([N+](=O)[O-])cc3)o2)C(=O)N1 [Dantrolene sodium hemiheptahydrate], Cc1cc(NS(=O)(=O)c2ccc(N)cc2)no1 [Sulfamethoxazole sodium] is higher in “z-score of subpopulation abundance” value: -3.9 for the first, 1.33 for the second.

First: CO[C@H]1C[C@@H]2CC[C@@H](C)[C@@](O)(O2)C(=O)C(=O)N2CCCC[C@H]2C(=O)O[C@H]([C@H](C)C[C@@H]2CC[C@H](n3cnnn3)[C@H](OC)C2)CC(=O)[C@H](C)/C=C(\C)[C@@H](O)[C@@H](OC)C(=O)[C@H](C)C[C@H](C)/C=C/C=C/C=C/1C [Zotarolimus(ABT-578)]
Second: CC1(C)S[C@@H]2[C@H](NC(=O)[C@H](N)c3ccccc3)C(=O)N2[C@H]1C(=O)OCOC(=O)[C@@H]1N2C(=O)C[C@H]2S(=O)(=O)C1(C)C [Sultamicillin]
The “z-score of subpopulation abundance” value of the first is higher: 7.28 for the first, 0.83 for the second.

Going from Oc1c(Br)cc(Br)c2cccnc12 [Broxyquinoline] to Nc1nc2ccc(OC(F)(F)F)cc2s1 [Riluzole], the “z-score of subpopulation abundance” value falls from 6.77 to -0.42.

First: CCCCCCCCCCCC(=O)O [Lauric Acid]
Second: CCCCCCCCCCCCCCCCCCOP(=O)([O-])OC1CC[N+](C)(C)CC1 [Perifosine (KRX-0401)]
The “z-score of subpopulation abundance” value of the first is lower: 0.3 for the first, 7.06 for the second.

First: C#CCN[C@@H]1CCc2ccccc21 [Rasagiline]
Second: CCc1cccc2c3c([nH]c12)C(CC)(CC(=O)O)OCC3 (stereo not given) [Etodolac]
The “z-score of subpopulation abundance” value of the first is higher: 0.58 for the first, -0.43 for the second.

Going from N[C@@H]1CONC1=O [D-Cycloserine] to CC(=O)OCC1=C(C(=O)O)N2C(=O)[C@@H](NC(=O)CSc3ccncc3)[C@H]2SC1 [Cephapirin Benzathine], the “z-score of subpopulation abundance” value rises from -0.3 to -0.24.

Going from C=CC(C)(O)CCC=C(C)C (stereo not given) [Linalool] to CCCc1nn(C)c2c(=O)[nH]c(-c3cc(S(=O)(=O)N4CCN(C)CC4)ccc3OCC)nc12 [Sildenafil Citrate], the “z-score of subpopulation abundance” value falls from 0.7 to 0.49.
